hgDAF12 agonist = activates the H. glycines DAF-12 receptor ligand-binding domain; AID 687014; HEK293 GAL4-hgDAF12 UAS-luciferase reporter, agonist luminescence; normalized to butyrate control; activation, % at 6.8 µM; actives 1.8% (n = 370,000);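 active means activation above a cutoff set at the mean of all screened compounds plus 3 SD, cut at about 10% in these data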
DAX1 inh-1 = inhibits human nuclear receptor DAX1. inhibition, % at 6.75 µM. HEK293 Gal4-DAX1 luciferase reporter, luminescence. actives 0.99% (n = 340,000);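 active means inhibition above the mean over all tested compounds plus 3 SD, cut at about 4.2% in these data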;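 further: inhibition shows as a rise in luminescence from relieved DAX1 repression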
Target sequence (P51843 207-470 limits assumed): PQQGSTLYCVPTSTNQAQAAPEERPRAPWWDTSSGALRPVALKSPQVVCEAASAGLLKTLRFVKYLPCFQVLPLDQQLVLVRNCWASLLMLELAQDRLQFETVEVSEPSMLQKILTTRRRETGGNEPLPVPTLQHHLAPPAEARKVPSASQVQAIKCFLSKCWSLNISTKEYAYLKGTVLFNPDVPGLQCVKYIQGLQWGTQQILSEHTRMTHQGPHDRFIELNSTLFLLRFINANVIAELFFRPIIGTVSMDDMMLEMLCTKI
hcDAF12 agonist = activates DAF-12 receptor from parasite H. contortus | HEK293 hcDAF-12 lit1-tk-luc reporter, luminescence; 0% DMSO, 100% Δ7-dafachronic acid | activation, % at 6.8 µM | actives 1.4% (n = 370,000) | AID 652067;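 active means activation above the mean of all tested compounds plus 3 SD, cut at about 5.5% in these data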
DAX1 inh-2 = inhibitors of DAX1 repression of SF-1 activated StAR promoter; HEK293T StAR-luciferase reporter, SF-1/DAX-1 repression relief; inhibition, % at 6.8 µM; actives 1.1% (n = 370,000);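 active means inhibition above the mean over all tested compounds plus 3 SD, cut at about 3.6% in these data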;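 further: higher inhibition means more luminescence from relief of DAX-1 repression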
SMARCA2 activ = increases SMARCA2 function in MMTV reporter cells; actives 1% (n = 370,000); activation, % at 9.1 µM; MG213 cells, MMTV-luciferase reporter, dexamethasone, overnight; AID 652017; in the data active means activation above about 7.8%
ssDAF12 agonist = activators of S. stercoralis DAF-12 nuclear receptor; activation, % at 6.8 µM; AID 652126; HEK293 ssDAF-12/GRIP1 lit1-tk-luc reporter, luminescence; % of 3 µM dafachronic acid response; actives 1% (n = 370,000);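 active means activation above the mean over all tested compounds plus 3 SD, cut at about 0.9% in these data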
SMARCA2 conf = confirmation of SMARCA2 (BRM) function activators | shares compounds with SMARCA2 activ | MG213 cells, MMTV-luciferase with dexamethasone, luminescence, overnight; MG213 cells expressing E1A, Rb sequestered; DMSO wells 0%, reference activator 100% | activation, % at 9.1 µM | actives 30% (n = 3,500);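 active means activation above its plate's cutoff, the mean activation of tested wells plus 3 SD, cut at about 7.9% in these data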
VP16 Luc act = counter-screen for SMARCA2 activators: GAL4-VP16 luciferase reporter activation. shares compounds with SMARCA2 activ. HEK293 GAL4-VP16 pG5luc reporter, luciferase luminescence; scaled: DMSO wells 0%, SAHA wells 100%. activation, % at 9.1 µM. actives 41% (n = 3,500). AID 686939;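 active means activation above the solvent-only control well mean plus 3 SD, averaged across control plates, cut at about 5.2% in these data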
A number is an active result; . = inactive; / = no result shown. Sampled rows, rich in hits. Any-hit rate of the full collection: about 4.8%.

SMILES | hgDAF12 agonist | DAX1 inh-1 | hcDAF12 agonist | DAX1 inh-2 | SMARCA2 activ | ssDAF12 agonist | SMARCA2 conf | VP16 Luc act
C=CCn1c(COc2ccc(C)cc2)nnc1SCc1ccc([N+](=O)[O-])cc1 | . | / | . | . | . | . | / | /
COC(=O)C1=C(C(=O)OC)[C@@]2([C@@H](Cc3ccc(C)cc3)Nc3ccccc3)C=C[C@@H]1O2 | . | / | . | / | / | . | / | /
CN(C(=O)c1cn(C)c2ccccc12)c1ccc(Oc2cccnc2)cc1 | . | / | . | . | . | . | / | /
Cc1ccnc(NC(=O)CNC(=O)c2ccc(C)s2)c1 | . | . | . | 4.0 | 9.8 | . | . | 6.7
O=C(Nc1ccccc1F)C1(c2ccccc2)CC1(Cl)Cl (configuration not stated) | . | . | . | . | 9.9 | . | . | .
CCCN(CCC)CCCNC(=S)Nc1ccc2nc(N3CCN(C)CC3)cc(C)c2c1 | . | . | . | . | 10 | . | 8.3 | .
Cc1cc(=O)c2ccc3ccccc3c2[nH]1 | . | . | . | . | . | . | / | /
CS(=O)(=O)Nc1ccc(C(=O)Nc2ccc3c(c2)OCCO3)cc1 | / | . | / | / | / | / | / | /
CC(=NC1CC1)C1=C(O)c2ccccc2C1=O | . | . | . | . | . | . | / | /
Cc1ccc(-n2sc3ccccc3c2=O)cc1 | . | . | . | . | 8.0 | . | 11 | .
COc1cccc2sc(Nc3nc(-c4cc5ccccc5oc4=O)cs3)nc12 | . | . | . | . | . | . | / | /
CCOc1ccc(N=C(C)C2=C(O)c3ccccc3C2=O)cc1 | . | . | . | . | 19 | . | 8.5 | 12
Fc1ccc2cc(C3=CCCCC3)ncc2c1 | . | / | . | . | . | . | / | /
O=C(/C=C/c1ccc(Br)cc1)c1ccc(NC2=NCCCS2)cc1 | . | . | . | . | 25.0 | . | 11.5 | .
CCOC(=O)CN1C(=O)[C@]2(OCCC=C[C@H]2C)c2c(Br)cccc21 | . | / | . | . | . | . | / | /
COc1ccc(-c2cc(NC=O)c3ncc(-c4cccc(C(=O)NCCN(C)C)c4)n3c2)cc1 | . | / | . | . | 8.0 | . | 11 | .
COc1ccc(N(CCCN2C(=O)c3cccc4cccc(c34)C2=O)C(=O)c2ccncc2)cc1 | . | . | . | . | 8.0 | . | . | .
COC(=O)[C@]12C[C@H](CC(=O)N3CCCC3)C(=O)N(Cc3ccc(Cl)cc3Cl)C1=C[C@H](C(C)C)O[C@@H]2C1CC1 | . | / | . | . | . | . | / | /
O=C1NC(c2ccccc2Br)=N/C1=C\c1ccco1 | . | . | . | . | 14 | . | 9.6 | 7.3
CC(C)Nc1ccc(Nc2ccnc3cc4ccccc4cc23)cc1 | . | . | . | . | 12 | . | 9.1 | .
Cc1ccc(/C=N/NC(=O)c2ccco2)cc1 | 12 | / | . | . | 8.8 | . | . | 11
c1ccc2[nH]c(-c3ccncc3)nc2c1 | . | . | . | . | 9.5 | . | . | .
CC(CN1C(C)CCCC1C)OC(=O)c1ccccc1F (configuration not stated) | . | . | . | . | 9.2 | . | . | .
NC(=O)c1ccsc1NC(=O)c1ccc([N+](=O)[O-])o1 | . | . | . | . | 8.3 | . | 18 | .
c1ccc(C2Nc3ccccc3-c3nc4ccccc4n32)nc1 (configuration not stated) | . | . | . | . | 10.1 | . | . | .
SMILES | hgDAF12 agonist | DAX1 inh-1 | hcDAF12 agonist | DAX1 inh-2 | SMARCA2 activ | ssDAF12 agonist | SMARCA2 conf | VP16 Luc act
COc1ccc(-c2cc3ccc(O)cc3oc2=O)cc1OC | . | . | 5.8 | . | 8.5 | . | . | .
CCC[C@H]1[C@@H](NC(=O)c2ccc(Cl)cc2)CC[C@@]23CCCN2C(=O)CCC[C@@H]13 | . | / | . | / | / | . | / | /
O=C(O)Cn1c(=O)c2c(c3ccccc31)CCC2 | . | . | . | . | . | . | / | /
Cc1ccc(C(=O)CCNc2cccc(Br)c2)o1 | . | . | . | . | 8.8 | . | . | .
O=C(c1ccc(Cl)cc1)C1CCN(Cc2ccccc2)CC1 | . | . | . | . | 8.2 | . | . | .
COc1ccc(C)cc1NC(=O)Nc1ccc2c(c1)CCC2 | . | . | . | . | . | . | / | /
Cc1ccc(/C=C2/CNC/C(=C/c3ccc(C)cc3)C2=O)cc1 | . | . | . | . | 15 | . | . | .
CCOC(=O)[C@]12CCCCC/C=C\1N(CCc1ccc(Cl)cc1)C(=O)[C@H]2CC(=O)NCc1cccc2ccccc12 | . | / | . | . | . | . | / | /
CC(=O)C1CCC2C3CC=C4CC(SC(=N)N)CCC4(C)C3CCC12C (configuration not stated) | . | . | . | . | 10 | . | . | .
O=C(NCCc1ccc(F)cc1)C1CCN(C(=O)Nc2ccccc2)CC1 | . | . | . | . | 8.0 | . | . | .
COc1cccc(CN2CCC2(C)C(=O)Nc2ccc3c(c2)CCN3C(C)=O)c1F (configuration not stated) | . | / | . | . | . | . | / | /
Cn1c(=O)c([N+](=O)[O-])c(NCCc2ccccc2)c2ccccc21 | . | . | . | . | 12 | . | . | .
COC(=O)[C@H](CC(C)C)N(CCc1cn(Cc2ccc(C)cc2)nn1)S(=O)(=O)c1ccc(F)cc1Br | . | / | . | . | . | . | / | /
C=CCN1C(C(=O)OC)CN(Cc2cn(Cc3ccc(Cl)cc3)nn2)CCS1(=O)=O (configuration not stated) | . | / | . | . | 8.5 | . | . | .
COc1ccc(C(=O)c2ccc(-c3ccc(OC)cc3)nc2)cc1 | . | . | . | . | . | . | / | /
Cc1cc(C)cc(C(=O)OCCN2CCN(C3CN(Cc4cn(Cc5ccc([N+](=O)[O-])cc5)nn4)S(=O)(=O)C3)CC2)c1 (configuration not stated) | . | / | . | . | . | . | / | /
COc1ccc(C2=Nc3ccccc3N(C(=O)Cc3cc(OC)cc(OC)c3)C2C(=O)NC(C)(C)C)cc1 (configuration not stated) | . | / | . | . | . | . | / | /
N#Cc1cccc(NC(=O)OCCN2C(=O)CCC23CCC(c2ccc(Cl)cc2)CC3)c1 (configuration not stated) | . | / | . | . | . | . | / | /
COCCNC(=O)C(=O)NNS(=O)(=O)c1ccc2ccccc2c1 | . | . | . | . | . | . | / | /
C/C(=N/OCO/N=C(\C)c1ccccc1)c1ccccc1 | . | . | . | . | . | . | / | /

Source: PubChem BioAssay (The Scripps Research Institute Molecular Screening Center)
